This is part of a sample that, as a whole, favours compounds with a hit. Of some 83,000 tested, about 20% had one in any assay.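 Percent growth is the endpoint: 0 to 100 indicates growth inhibition (40 means 60% inhibition), 0 means no net growth, and negative values indicate cell death.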 A number with no mark means an inactive call. The source made the active and inactive calls.

For this assay, the system named is HT29 colon. Briefly: NCI-60 one-dose screen, 48 h (100 = growth as untreated, 0 = no growth, -100 = all killed). As to conditions: 10 µM. As for the experimental part:
Growth inhibition of the HT29 human tumor cell line is measured as a screen for anti-cancer activity. Cells are grown in 96 well plates and exposed to the test compound for 48 hours. Compounds are tested at a single concentration, which is 10^-5 M for most compounds. The reported endpoint is percent growth (GI% or GIPRCNT), where numbers from 0 - 100% represent growth inhibition, and numbers from -100% - 0 represent cell death. For example, a value of 40 represents 60% growth inhibition. A value of 0 means no net growth occurred over the course of the experiment. A value of -40 indicates 40% of cells at the beginning of the experiment died by the end of the experiment. A value of -100 means all cells are dead at the end of the experiment.
NCI-60 Human Tumor Cell Lines Screen was performed using the standard one-dose NCI protocol, which is described in more detail at https://dtp.cancer.gov/discovery_development/nci-60/default.htm.
Compounds with GIPRCNT values below 10 were considered active. Activity score was based on GIPRCNT using the following formula: […]
Score is 0 for GIPRCNT values of 100 or above, 50 for GIPRCNT values of 0, and 100 for GIPRCNT values of -100.
With `FC(F)(F)c1ccc2nc(-c3nc(-c4ccccc4)n4ccccc34)[nH]c2c1`, the growth is 14.7%.

`O=C(CC(C(=O)c1ccccc1)N1CCOCC1)c1ccccc1` (stereo not given): the growth was 92.4%.

For the molecule `N=c1nc(N)ncn1-c1ccccc1`, the growth was 96.4%.

For the molecule `CC(C)(C#N)Nc1ccccc1`, the growth is 99.5%.

Consider `Cc1cccc(NC2=C(C#N)C(=O)NC3(CCCC3)S2)c1`, for which the growth was 103%.

Take `CN(C)N=Nc1nn(C(=O)Nc2ccc(Cc3ccccc3)cc2)c2ccccc12`: the growth was 41%.

As to `O=C(Nc1cccc(-n2cc(-c3ccncc3)c(-c3cc(O)cc(Cl)c3)n2)c1)c1cc(C(F)(F)F)cc(C(F)(F)F)c1`, the growth is 19.7%.

For `Clc1nc(Cl)c2c(ncn2C/C=C\Cn2cnc3c(Cl)nc(Cl)nc32)n1`, the growth is -30.6% (active).

Consider `Oc1[nH]c2ccc(Cl)cc2c1/C=c1/ccc2c(c1)N=C(c1cccs1)N=2`, for which the growth is 43.8%.

As to `c1ccc(CP(Cc2ccccc2)c2ccccc2)cc1`, the growth was 88.2%.

For the molecule `CCC(=O)N1C/C(=C/c2ccc(Cl)cc2)C(=O)/C(=C/c2ccc(Cl)cc2)C1`, the growth is -72.8% (active).

Regarding `Cc1cc(N(CCCNc2ccnc3cc(Cl)ccc23)Cc2ccc3c(c2)OCO3)nc(N2CCCCC2)n1`, the growth was -49.9% (active).

Consider `COc1cc(/C=C/C(=O)c2ccc(Cl)cc2)ccc1OS(=O)(=O)c1ccc(C)cc1`, for which the growth was 28.5%.

For the molecule `O=C1c2ccc3c4c(ccc(c24)C(=O)N1CCNCc1ccccc1)C(=O)N(CCNCc1ccccc1)C3=O`, the growth was -16.5% (active).

For the molecule `CC(C)C[C@H](NC(=O)[C@H](Cc1cccc2ccccc12)NS(=O)(=O)c1cccc2cccnc12)B(O)O`, the growth is -56.6% (active).

As for `COC(=O)C1(C)Cc2cc(OC(C)=O)c(OC(C)=O)cc2N1` (stereo not given), the growth is 79.8%.

For the molecule `CCOC1(OCC)OC(c2ccccc2)=C(C#N)C(/C=C\c2ccccc2)C1(OCC)OCC` (stereo not given), the growth was 69.6%.

As to `O=C(/C(=C/c1ccccc1)CN1CCCCC1)c1ccccc1`, the growth is -30.6% (active).

Regarding `COc1ccc(/C=C/C(=O)Nc2ccc(-c3nc4ccc(OC)cc4s3)cc2)cc1`, the growth is 110%.

Take `c1ccc2c(c1)oc1c3c(ccc12)NCCC3`: the growth was 95.1%.

Regarding `COc1ccc(-c2nn(-c3cccc(NC(=O)Nc4cc(C(F)(F)F)cc(C(F)(F)F)c4)c3)cc2-c2ccncc2)cc1Cl`, the growth is -17.4% (active).

`Cc1cc(Cl)nc(N(CCCNc2ccnc3cc(Cl)ccc23)Cc2cccs2)n1`: the growth is 1.59% (active).

With `O=C(Nc1cccc(Cl)c1)Nc1nccs1`, the growth was 94.4%.

For `C#Cc1ccc(-n2c(/C=C/c3ccc4ccccc4c3)nc3ncccc3c2=O)cc1`, the growth was 0.964% (active).

In the case of `O=[N+]([O-])c1ccc(N/N=C/c2cccc3ccccc23)nc1`, the growth is 97.1%.

On to `COc1ccc(/C=C2/CN(C(=O)c3ccccc3F)C/C(=C\c3ccc(OC)cc3)C2=O)cc1`, for which the growth is -82.5% (active).

In the case of `COc1cc(C(=C2O[C@@H]([C@H]3COC(C)(C)O3)[C@H]3OC(C)(C)O[C@@H]23)c2cc(OC)c(OC)c(OC)c2)cc(OC)c1OC`, the growth was 114%.

On to `COc1cc(CNc2ccccc2C(=O)N2CCN(C(=O)c3cc(-c4cc(OC)c(OC)c(OC)c4)n4nc(-c5ccccc5)cc4n3)CC2)cc(OC)c1OC`, for which the growth is 12.9%.

As to `Nc1ccc2cc(S(=O)(=O)O)cc(O)c2c1N=Nc1ccc(F)cc1`, the growth is 107%.

As for `O=C(CCCCCCC(=O)Nc1cccnc1)NO`, the growth is 13.2%.

Consider `CN(C)C(=S)N/N=C\C=N/NC(=S)N(C)C`, for which the growth was 13.5%.

For the molecule `COc1cc(CNCCCCCCN2C(=O)c3cccc4cccc(c34)C2=O)ccc1O`, the growth was 26.9%.

On to `CN(C)CCS(=O)(=O)CCN(C)C`, for which the growth is 109%.

In the case of `O=C(Nc1ccncc1)C(=O)c1cn(S(=O)(=O)c2cccc(Cl)c2)c2ccccc12`, the growth was 29%.

Consider `CN(CCc1ccccn1)c1ccccc1`, for which the growth is 102%.

As for `COC(=O)c1ccc(=O)oc1`, the growth was 113%.

In the case of `CCOC(=O)CNC(=O)CCCCSc1ncnc2nc[nH]c12`, the growth is 103%.

`COc1ccc(Cn2c(C(N)=O)cc3c2-c2nc(N)ncc2CCC3)cc1`: the growth is 93.2%.

For `C=C1c2c(C)nn(-c3ccc(OC)cc3)c2N(C)C23C[C@@H]1C1(C)c4c(C)nn(-c5ccc(OC)cc5)c4N(C)C(C)(C[C@H]12)C3` (stereo not given in full), the growth is 19.4%.

With `ClCCOCCn1cnc2c(Cl)nc(Cl)nc21`, the growth is 36.6%.

(Values after PubChem BioAssay (NCI).)
